For twelve compounds, Potency, max response and outcome results are on record in PubChem BioAssay (NCATS).

For assay [1], the system named is CRL-7250. Description: Cytotoxic Profiling of Annotated Libraries Using Quantitative High-Throughput Screening (AID 1296008). For max response: % is set by controls: 0 for no effect and ±100 for the full control effect. Note: potency is the fitted concentration of half-maximal effect. The conditions noted are these: Five cell lines viability, CellTiter-Glo ATP luminescence, 48-72 h; max response: active compounds read low. In outline:
(§1)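 Cytotoxicity was measured as CellTiter-Glo ATP luminescence, read after 10 min at room temperature. Compound treatment of the cells lasted 48 or 72 hr at 37 degrees Celsius in a qHTS format.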

Assay [2] concerns NIH3T3. The description is as above. To be noted: Five cell lines viability, CellTiter-Glo ATP luminescence, 48-72 h; max response: active compounds read low. In a few lines:
as §1

Assay [3] concerns HEK293. The description is as above. To be noted: Five cell lines viability, CellTiter-Glo ATP luminescence, 48-72 h; max response: active compounds read low. In a few lines:
as §1

Assay [4] relates to HaCat. Described as above. The conditions noted are these: Five cell lines viability, CellTiter-Glo ATP luminescence, 48-72 h; max response: active compounds read low. In outline:
as §1

In assay [5] the test system is HACAT. Description: qHTS assay to identify novel small-molecules to repurpose for Merkel cell carcinoma treatment (AID 1296009). The conditions noted are these: MCC and control cell lines, CellTiter-Glo viability, 72 h; at 44.8 µM (top of the series) unless noted. In outline:
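Cell viability measured by CellTiter-Glo following 72 hr compound treatment at 37 degree celsius, with NPC and MIPE libraries tested in 8- and 11-point concentration series.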

Assay [6] concerns KB-3-1. Description: Cytotoxic Profiling of Annotated Libraries Using Quantitative High-Throughput Screening (AID 1296008). For max response: % is set by controls: 0 for no effect and ±100 for the full control effect. Note: potency is the fitted concentration of half-maximal effect. The conditions noted are these: Five cell lines viability, CellTiter-Glo ATP luminescence, 48-72 h; max response: active compounds read low. In outline:
as §1

Assay [7] concerns ICS. The assay can be described thus: qHTS profiling for inhibitors of Plasmodium falciparum proliferation (AID 504749). Note: potency is the fitted concentration of half-maximal effect. To be noted: P. falciparum in erythrocytes, SYBR Green DNA, 72 h; series mostly up to 28.7 µM. In outline: (§2)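 In a 72 h erythrocytic culture (37 C, humidified, 5% CO2) at 2.5% hematocrit and 0.3% starting parasitemia, compounds were tested; SYBR Green I in detergent lysis buffer stained parasite DNA overnight.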

Assay [8] relates to N140. The assay is described as above. To be noted: P. falciparum in erythrocytes, SYBR Green DNA, 72 h; series mostly up to 28.7 µM. In outline: as §2
Assay [9] deals with P93_24. The description is as above. To be noted: P. falciparum in erythrocytes, SYBR Green DNA, 72 h; series mostly up to 28.7 µM. In outline: as §2
Assay [10] relates to PAD. The description is as above. To be noted: P. falciparum in erythrocytes, SYBR Green DNA, 72 h; series mostly up to 28.7 µM. In outline:
as §2

Assay [11] deals with PC49. Described as above. The conditions noted are these: P. falciparum in erythrocytes, SYBR Green DNA, 72 h; series mostly up to 28.7 µM. In outline:
as §2

In assay [12] the test system is TAB165. The description is as above. To be noted: P. falciparum in erythrocytes, SYBR Green DNA, 72 h; series mostly up to 28.7 µM. In a few lines: as §2

Each structure is given as a SMILES string. Values joined by “and” are separate entries in the source; they are usually repeats but may differ in a detail not shown here. Identical values can stand only once. Inconclusive results are not listed. Values without a mark were called inactive. Active and inactive are the calls of the source. Calls come from the whole dose curve; as a rule, active = well fitted inhibition curve with a large enough effect; inconclusive = small, poorly fitted or top-dose-only effect; inactive = flat fitted curve, though single readings scatter.
Note: nearly all actives have a fitted effect of over 60% in size.

In the case of `CC(C)=CCNc1ncnc2c1ncn2[C@@H]1O[C@H](CO)[C@@H](O)[C@H]1O`, the Potency in [1] is 1.5 µM (active); in [2], 7.5 µM (active).

Consider `N#CSCC(=O)O`, for which the max response in [3] is 0.303%. The call in assay [4], in assay [2] and in [5] was inactive.

For `COc1ccc(OC(=O)N(CC(=O)O)Cc2ccc(OCCc3nc(-c4ccccc4)oc3C)cc2)cc1`, the max response in [4] was -6.17%; in assay [2], 0.554%.

Turning to `N#C/C(=C1/SC[C@@H](c2ccc(Cl)cc2Cl)S1)n1ccnc1`, the max response is -0.746% in [4]; -3.46% and -14.6% and -17.3% in [6]; -5.57% in assay [2].

In the case of `NC(N)=NCCCCN=C(N)N`, the max response in assay [6] is -9.65%.

In the case of `CCCC(=O)O[C@]1(C(=O)CC)CC[C@H]2[C@@H]3CCC4=CC(=O)CC[C@]4(C)[C@H]3[C@@H](O)C[C@@]21C`, the max response in assay [4] was -13.1%; in assay [2] it was -5.79%.

`CC(C)C[C@H](NC(=O)CNC(=O)[C@H](Cc1ccc(O)cc1)NC(=O)[C@H](CO)NC(=O)[C@H](Cc1c[nH]c2ccccc12)NC(=O)[C@H](Cc1cnc[nH]1)NC(=O)[C@@H]1CCC(=O)N1)C(=O)N[C@@H](CCCN=C(N)N)C(=O)N1CCC[C@H]1C(=O)NCC(N)=O` (stereo in doubt): the max response in [6] was -12.3%.

For `COc1cccc2c1[C@@H]1CN(CCCCn3c(=O)[nH]c4c(sc5ncc(-c6ccccc6)nc54)c3=O)C[C@@H]1CO2`, in assay [6], the max response was 2.96%.

In the case of `CC(C)(c1ccc(O)cc1)c1ccc(O)cc1`, the max response in assay [4] is -13.2%; in assay [6], -17.4%.

On to `CN1CCCN(C(c2ccccc2)c2ccc(Cl)cc2)CC1` (stereo not drawn), for which the Potency in [7] is 8.91 µM (active); in [8], 10 µM (active); in [9], 7.08 µM (active); in assay [10], 5.62 µM (active); in [11], 5.01 µM (active); in [12], 7.94 µM (active). The max response in assay [6] is 0.505%.

For `CCC[C@H](N[C@@H](C)C(=O)N1[C@H](C(=O)O)C[C@@H]2CCCC[C@@H]21)C(=O)OCC`, the max response in assay [4] is 1.07%; in [2], -9.35%.

For the compound `O=C1NC(c2cccc([N+](=O)[O-])c2)=CCN1c1ccccc1O`, the max response in assay [6] is -1.53%.
